In PubChem BioAssay (NCI):
Compounds without any hit were thinned out: in the full panel of roughly 83,000, 20% have a hit.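 For each line, cells grew in 96-well plates with the test compound present at a single concentration for 48 hours.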 Calls of active or inactive are those of the source. Rule for the calls: active = growth percent below 10; inactive = the rest.

Assays:
Assay in all cases: NCI-60 one-dose screen, 48 h (100 = growth as untreated, 0 = no growth, -100 = all killed)
Details in all cases: 10 µM
[1] = system: NCI-H23 lung
[2] = system: NCI-H226 lung
[3] = system: HOP-62 NSCLC
[4] = system: NCI-H460 lung
[5] = system: HOP-92 NSCLC
[6] = system: NCI-H522 lung
[7] = system: A549/ATCC NSCLC
[8] = system: 786-0 renal
[9] = system: COLO 205 colon
[10] = system: DU-145 prostate
[11] = system: K-562 leukemia
[12] = system: MALME-3M melanoma
[13] = system: MDA-MB-231 breast
[14] = system: RXF 393 renal
[15] = system: SF-268 CNS
[16] = system: SF-295 CNS
[17] = system: SF-539 CNS
[18] = system: UACC-257 melanoma
[19] = system: M14 melanoma

Measured: growth

CCOC(=O)C(C)(c1ccccc1)c1ccccc1
inactive: [1] 106% | [2] 100% | [3] 95% | [4] 106% | [5] 98.6% | [6] 94.8% | [7] 92.9% | [8] 119% | [9] 120% | [10] 106% | [11] 113% | [12] 112% | [13] 111% | [14] 123% | [15] 104% | [16] 102% | [17] 97.7% | [18] 93.5% | [19] 102%

CCOC(=O)c1cc(C(=O)c2ccc(F)cc2F)n2ccccc12
inactive: [1] 101% | [2] 88.2% | [3] 88.6% | [4] 97.5% | [5] 47.1% | [6] 70.1% | [7] 86% | [8] 90.6% | [9] 110% | [10] 105% | [11] 85.9% | [12] 120% | [13] 79.9% | [14] 99.3% | [15] 85.7% | [16] 94.7% | [17] 95.2% | [18] 93.4% | [19] 108%

COc1ccc(/C=C2/SC(=S)NC2=O)c(OC)c1OC
inactive: [1] 73.9% | [2] 81.6% | [3] 69.2% | [4] 90.3% | [5] 36.8% | [6] 73.3% | [7] 79.5% | [8] 87.9% | [9] 105% | [10] 97.9% | [11] 84% | [12] 65.7% | [13] 62.7% | [14] 81.5% | [15] 80.5% | [16] 76.5% | [17] 83.2% | [18] 88.9% | [19] 87.4%

COc1cc2c(Nc3ccc(S(N)(=O)=O)cc3)ncnc2c(OC)c1OC
inactive: [1] 96.7% | [2] 84.9% | [3] 92.3% | [4] 105% | [5] 85.9% | [6] 89.4% | [7] 102% | [8] 121% | [9] 89.2% | [10] 107% | [11] 97.8% | [12] 95% | [13] 94.9% | [14] 109% | [15] 90.2% | [16] 105% | [17] 99.3% | [18] 94.9% | [19] 124%

C=CCn1c(SCC(=O)Nc2ccc(C(=O)/C=C/c3cc(OC)c(OC)c(OC)c3)cc2)nnc1-c1cc(-c2ccc(Cl)cc2)nc2ccccc12
inactive: [1] 88.7% | [2] 89.1% | [3] 97.5% | [4] 93.1% | [5] 83% | [6] 83.1% | [7] 96.7% | [8] 74.2% | [9] 115% | [10] 95.3% | [11] 75.9% | [12] 97.8% | [13] 75% | [14] 59.4% | [15] 90.9% | [16] 98% | [17] 84.3% | [18] 102% | [19] 95.5%

CCOC(=O)c1cc(C(=O)c2cc(OC)cc(OC)c2)n2nc(C)ccc12
active: [6] -10.9% | [9] -11.5% | [17] 3.84%
inactive: [1] 37.2% | [2] 78.6% | [3] 48.4% | [4] 10.8% | [5] 13.9% | [7] 26.9% | [8] 34.4% | [10] 21.9% | [11] 10.3% | [12] 74.3% | [13] 52.6% | [14] 13.6% | [15] 62.4% | [16] 23.9% | [18] 59.5% | [19] 11.4%

Cc1cc(CCNC=O)c(C)c2c1sc1ccccc12
inactive: [1] 86.6% | [2] 77.2% | [3] 86.2% | [4] 104% | [5] 91.2% | [6] 101% | [7] 82.9% | [8] 106% | [9] 124% | [10] 112% | [11] 97.2% | [12] 105% | [13] 79.9% | [14] 80% | [15] 92.5% | [16] 94.8% | [17] 87.2% | [18] 90.1% | [19] 118%

CC(C)N(CCOc1ccc(-c2nc3sccn3c2-c2ccnc(S(C)(=O)=O)n2)cc1)C(C)C
inactive: [1] 90.3% | [2] 87.7% | [3] 85.2% | [4] 102% | [5] 29.6% | [7] 105% | [8] 77.6% | [9] 86.8% | [10] 99.9% | [11] 62.9% | [12] 102% | [13] 75.4% | [14] 93.2% | [15] 96.3% | [16] 108% | [17] 95.4% | [18] 78.4% | [19] 112%
active: [6] -26.9%
